Each structure is given as a SMILES string.

Results on 50 compounds are retold here after ChEMBL document CHEMBL3988442, “University of Dundee, Small-Polar-MMV Screening Library” (2021).

For assay [1], the target named is T1, Aspartate--tRNA(Asp/Asn) ligase (Mycobacterium tuberculosis (strain ATCC 25618 / H37Rv)) (UniProt P9WFW3). Also: in the data most compounds retested in dose-response had high values.
T1 sequence (whole entry): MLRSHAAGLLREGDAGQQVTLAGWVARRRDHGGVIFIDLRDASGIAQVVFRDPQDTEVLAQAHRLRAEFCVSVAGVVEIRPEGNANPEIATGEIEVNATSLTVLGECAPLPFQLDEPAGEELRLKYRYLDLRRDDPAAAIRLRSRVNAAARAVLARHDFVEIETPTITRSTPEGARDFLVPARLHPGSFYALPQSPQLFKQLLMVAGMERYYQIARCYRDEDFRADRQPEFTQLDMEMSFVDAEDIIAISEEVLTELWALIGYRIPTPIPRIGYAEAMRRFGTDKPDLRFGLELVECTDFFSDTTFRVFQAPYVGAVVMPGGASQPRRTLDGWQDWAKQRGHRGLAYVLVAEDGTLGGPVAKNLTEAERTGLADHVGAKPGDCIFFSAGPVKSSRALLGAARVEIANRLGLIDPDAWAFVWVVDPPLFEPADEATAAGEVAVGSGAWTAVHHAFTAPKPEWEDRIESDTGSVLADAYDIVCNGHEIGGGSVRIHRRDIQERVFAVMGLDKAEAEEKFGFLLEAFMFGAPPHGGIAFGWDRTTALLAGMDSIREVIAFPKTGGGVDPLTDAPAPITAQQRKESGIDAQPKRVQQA
Description: Assay for Asp RNA synthetase-1 from Mycobacterium tuberculosis. The note with it: 30 µM. Set-up: scale not given: direction of the effect not stated beside the values. Format: functional.

Assay [2] concerns the target Shiga toxin 2 (Escherichia coli O157:H7) (UniProt P09385+P09386). Description: E. coli 0.157:H7 Shiga Toxin SOP - stx2 screening assay. Further details: scale not given: direction of the effect not stated beside the values. Format: functional. The note with it: 30 µM.

Take `CC(C)NC(=O)c1nnn(-c2cccc(C(F)(F)F)c2)c1C1CC1`: the results for the Percent Effect in assay [1] and in assay [2] were -2.65% and 8.87%, respectively.
For `CCc1nccn1C1CCCN(C(=O)c2csc(NC(C)=O)n2)C1` (stereo not given), in that order: -1.64% and -11.1%.
For the compound `O=C(CCc1ccccc1F)NS(=O)(=O)c1ccc2c(c1)OCCCO2`, the Percent Effect in assay [1] was 2.29%; in assay [2], -13.9%.
As to `COCCO[C@H]1CCN(C(=O)c2cc(C)on2)[C@H]1Cc1ccccc1`, the Percent Effect in assay [1] was -1.39%; in assay [2], -1.24%.
As to `c1nc2c(c(C3CC3)n1)CCN(CC1CCOC1)CC2` (stereo not given), the results for the Percent Effect in assay [1] and in assay [2] were 3.35% and -6.27%, respectively.
For `O=C1CCC2(CCN(Cc3cc(F)cc(F)c3)CC2)CN1CCO`, in that order: -0.529% and 6.69%.
For the compound `NC(=O)c1cccc(CC2CCN(C(=O)CO)C2)c1` (stereo not given), the Percent Effect was 3.02% in assay [1] and -19.3% in assay [2].
For the compound `CN1CCCC1CNC(=O)CCCOc1ccc(F)cc1` (stereo not given), the Percent Effect in assay [1] was -1.43%; in assay [2] it was 1.57%.
In the case of `CSCc1cccc(S(=O)(=O)NCCCn2ccnc2)c1`, the Percent Effect in assay [1] was 11%; in assay [2], -15.1%.
`Cc1ccc(N2CC[C@H]3OCC[C@@]3(C(=O)NC(C)C)C2)nn1`: the Percent Effect in assay [1] is -2.66%; in assay [2] it was 7.17%.
The corresponding values for `Cc1csc([C@@H]2C[C@@H]3CCN(C(=O)c4cc(C)on4)C[C@H]3O2)n1` are 0.801% and -17.6%.
The corresponding values for `COCCN1C[C@@H]2CN(Cc3ccsc3)CCC[C@]2(C(=O)O)C1` are 2.26% and -14.2%.
For `COc1cccc(-c2noc(C3CCN(Cc4cccs4)C3)n2)c1` (stereo not given), in that order: -0.868% and -30%.
For `O=C1NCCN(CC2CC2)C12CCN(Cc1ccc3c(c1)OCO3)CC2`, the values for the Percent Effect in assay [1] and in assay [2] were 11.3% and -21.2%, respectively.
Turning to `CN(C)S(=O)(=O)c1ccc(CN2CCCC2c2ccc[nH]2)o1` (stereo not given), the Percent Effect in assay [1] was -3.62%; in assay [2] it was 8.06%.
The corresponding values for `CCOc1nnc(CNC2CCCN(c3ccc(C)nn3)C2)s1` (stereo not given) are 9.48% and 19.6%.
For `O=C(CN1CCCCC1Cn1cccn1)NC1CCN(C2CC2)CC1` (stereo not given), in that order: 1.64% and 4.12%.
With `O=C(O)c1cc(S(=O)(=O)Nc2cc(F)ccc2F)cc2c1OCCO2`, the Percent Effect in assay [1] is -2.5%; in assay [2] it was 31.1%.
For `COC(=O)C1CCN(C(=O)c2ccc(N(C)S(C)(=O)=O)c(C)c2)CC1`, the Percent Effect in assay [1] is -4.11%; in assay [2], -5.54%.
For `COCCN(C)C(=O)Cn1cccc(OC)c1=O`, in that order: 49.9% and -42.8%.
For `CCS(=O)(=O)c1ccccc1N1CCC(NC(=O)NC2CCCC2)CC1`, in that order: -3% and 7.11%.
For `COc1cc(CNC(=O)C2CC(=O)N(C(C)C)C2)ccn1` (stereo not given), in that order: -1.66% and -62.3%.
For `O=C(CCCc1nc2ccccc2[nH]1)N1CCCC(n2cccn2)C1` (stereo not given), the Percent Effect in assay [1] is 0.834%; in assay [2] it was 3.01%.
`O=C(NCCO)c1ccn(-c2ccc3ccccn23)n1`: the Percent Effect in assay [1] was 2.94%; in assay [2], -37%.
As for `CC1CCc2nc(O)c(C(=O)NCCN(C)C)cc2C1` (stereo not given), the Percent Effect in assay [1] is -0.552%; in assay [2], -8.38%.
For `CC(=O)NC1CCCN(C(=O)NCc2cccnc2-n2cccn2)C1` (stereo not given), in that order: -3.6% and -14.7%.
`CC(=O)Nc1nc(CN2CCn3c(nnc3C3CC3)C2)cs1`: the Percent Effect in assay [1] was -7.9%; in assay [2] it was -26.2%.
The corresponding values for `c1coc(-c2nnc(CN3CCCC(CN4CCCCCC4)C3)o2)c1` (stereo not given) are 2.88% and -14.6%.
For the compound `COCC(O)CNC(=O)c1cnc(-c2ccccc2)nc1O` (stereo not given), the Percent Effect was 2.15% in assay [1] and -7.39% in assay [2].
For `O=C(CN1C=Nc2ccccc2S1(=O)=O)NCCc1cccs1`, in that order: 0.225% and -2.28%.
For `Cc1cccnc1CNCC1(O)CCCN(CC2CCCCC2)C1=O` (stereo not given), in that order: -2.28% and 13.1%.
For `Cc1oc(-c2ccco2)nc1CC(=O)N1CCC(C(O)C(F)(F)F)CC1` (stereo not given), in that order: -5.79% and 4.07%.
Turning to `CC(C)CNC(=O)c1c(-n2cnnn2)sc2c1CCC2`, the Percent Effect in assay [1] was found to be 8.87%; in assay [2], 2.02%.
Take `Cn1cc(C2CC(=O)NC23CCN(c2ncc(F)cn2)CC3)cn1` (stereo not given): the Percent Effect in assay [1] is 0.844%; in assay [2], -18.9%.
Regarding `O=C1NC(c2ccccc2)=N[C@@]12CC[C@@H]1CN(CC3CCOCC3)C[C@@H]12`, the Percent Effect in assay [1] was 1.31%; in assay [2] it was -0.652%.
For the compound `COc1ccccc1-c1cc(C(F)(F)F)c2c(C)nn(CC(=O)O)c2n1`, the Percent Effect in assay [1] was 3.1%; in assay [2] it was -13.7%.
For `Cc1ncc(CNC(=O)Nc2cc(C(F)(F)F)c[nH]c2=O)s1`, in that order: 2.67% and -19.6%.
For `O=C(c1cnc(C2CC2)s1)N1CCCCC1Cn1cccn1` (stereo not given), in that order: -8.43% and -18.5%.
For the compound `NC(=O)C1CCN(C(=O)c2cccc(CN3CCOCC3)c2)CC1`, the Percent Effect in assay [1] is -1.59%; in assay [2] it was 3.51%.
In the case of `CCCn1nc2c(cc1=O)CN(CCCN1CCCC1=O)CC2`, the Percent Effect in assay [1] worked out at 10.1%; in assay [2] it was 12.4%.
The corresponding values for `CN(C)C(=O)C1CN(Cc2c[nH]cn2)CCN(C2CCOCC2)C1` (stereo not given) are 0.313% and -8.14%.
For `Cn1cc(C(=O)NCC2CCN(C(=O)NCC(F)(F)F)CC2)cn1`, in that order: 2.43% and -39.4%.
`Cc1sc(NC(=O)CN(C)S(C)(=O)=O)c(C#N)c1C`: the Percent Effect in assay [1] was 1.76%; in assay [2], -4.6%.
For `CCN(CC1CCOC1)C(=O)c1ccccc1NS(=O)(=O)CC` (stereo not given), in that order: -4.47% and 33.3%.
For `COc1cccc(CCNC(=O)CN2CCN(C)CC2C)c1` (stereo not given), in that order: 0.495% and 20%.
`CCN(C(=O)CN(C)C(c1cccc(F)c1)c1ccccn1)C1CC1` (stereo not given): the Percent Effect in assay [1] is -2.49%; in assay [2] it was 8.33%.
The corresponding values for `CCOC1CCCN(C(=O)NCCc2ccn(-c3ccccc3)n2)C1` (stereo not given) are 0.577% and 12.9%.
Regarding `CC(C)(C)OC(=O)CNC(=O)CCc1nnc(-c2ccsc2)o1`, the Percent Effect is 8.92% in assay [1] and -21.2% in assay [2].
Turning to `CCCc1cc(C(=O)N(C)Cc2cccc3ncccc23)n(C)n1`, the Percent Effect in assay [1] is -1.28%; in assay [2], -12.5%.
In the case of `O=C1CC(c2cccnc2)C2(CCN(C(=O)c3ccncc3)CC2)N1` (stereo not given), the Percent Effect is -5.73% in assay [1] and 7.39% in assay [2].
